Compound activity as filed in PubChem.
This excerpt belongs to a sample that is enriched for hits.
CBX7 AlphaScr: CBX7 inhibition, primary AlphaScreen | normalised signal (fraction of DMSO) (test concentration not listed) | AID 1224903 | AlphaScreen His6-CBX7 / biotin-H3K27me3 peptide binding; active compounds read low | 66,000 tested, 1.1% active | O95931; in the data active = normalised signal below about 0.5
Target sequence (O95931 whole entry, looked up): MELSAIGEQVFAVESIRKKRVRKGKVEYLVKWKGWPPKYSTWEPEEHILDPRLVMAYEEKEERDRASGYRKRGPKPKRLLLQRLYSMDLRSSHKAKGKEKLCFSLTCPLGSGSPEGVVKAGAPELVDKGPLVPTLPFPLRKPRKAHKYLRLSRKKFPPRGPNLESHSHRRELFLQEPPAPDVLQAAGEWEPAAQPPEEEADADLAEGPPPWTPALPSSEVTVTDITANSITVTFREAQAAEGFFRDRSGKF
* hit, by the source's call.

SMILES	CBX7 AlphaScr
COc1ccc2[nH]c(C)c(CCNCc3nc[nH]c3C)c2c1	0.0075*
CCCCCC(C)C(C)c1cc(OC)c2c(c1)OC(C)(C)C1=C2CN(CC(N)=O)CC1 (stereo not drawn)	0.38*
COc1ccc(C2SCC(=O)Nc3c2c(C)nn3-c2ccccc2)cc1 (stereo not drawn)	1
COCc1cc(C2SCC(=O)Nc3c2c(C)nn3-c2ccccc2)ccc1OC (stereo not drawn)	0.99
CN(C)c1ccc(NC(=O)CN2C(=O)CN=C(c3ccccc3)c3cc(Br)ccc32)cc1	0.57
COc1ccc(CN2CCN(Cc3ccc(C)cc3)CC2)cc1Br	0.89
Cc1ccc(NC(=O)CN2C(=O)C(C)N=C(c3ccccc3F)c3cc(Cl)ccc32)cc1C (stereo not drawn)	0.97
Cc1ccc(NC(=O)CN2C(=O)CN=C(c3ccccc3)c3cc(Cl)ccc32)c(C)c1	1.1
COc1ccc2[nH]c(C)c(CCNCc3ccc(F)cc3F)c2c1	0.51
Cc1ccc(-n2c(/C=C/c3cn(C)c4ccccc34)nc3ccccc3c2=O)cc1	0.95
Cc1cccc(C)c1-n1nnnc1C1(NCCc2c(C)[nH]c3c(Cl)ccc(Cl)c23)CCCCC1	0.65
CCOC(=O)C1(c2ccccc2)CCN(CC(=O)Nc2cccc(Cl)c2)CC1	0.35*
COc1ccc(CN2CCN(Cc3cccc(Cl)c3)CC2)cc1	0.82
CCC(=O)N1N=C2C3CCN(CC3)C2C1c1ccc(Cl)cc1 (stereo not drawn)	1
O=C(Nc1ccc(Cl)cc1C(=O)c1ccccc1Cl)c1ccc(N2C(=O)CCC2=O)cc1	0.86
Cc1ccccc1-n1nnnc1C1(NCCc2c(C)[nH]c3ccccc23)CCCCC1	0.49*
CCN(C(=O)CN1C(=O)CN=C(c2ccccc2)c2ccccc21)c1cccc(C)c1	0.98
CCOC(=O)C1(c2ccccc2)CCN(CC(=O)Nc2ccc(F)cc2)CC1	1.1
COc1ccc2[nH]c(C)c(CCNCc3ccc(OC(F)(F)F)cc3)c2c1	0.42*
COc1ccc2[nH]c(C)c(CCNCc3cccc4ccccc34)c2c1	0.59
COc1ccc2[nH]c(C)c(CCNCc3ccc(F)cc3)c2c1	0.5
COc1ccc2[nH]c(C)c(CCNCc3cccc(OC)c3OC)c2c1	0.61
COc1ccc(CCNCc2cc(OC)c3c(c2)OCO3)cc1	0.97
COc1ccc2[nH]c(C)c(CCNCc3ccc4ccccc4n3)c2c1	0.55
O=c1c2ccccc2nc(/C=C\c2ccc(F)c(F)c2)n1-c1ccc(F)cc1	1
